Unmarked numbers belong to inactive results. Entries that show only a call come without a potency. Calls of active or inactive are those of the source. Calls come from the whole dose curve.
These molecules were tested against Estrogen receptor (Homo sapiens) (UniProt P03372) (assay: qHTS assay to identify small molecule agonists of the estrogen receptor alpha (ER-alpha) signaling pathway in the presence of an antagonist (AID 1259383; note: top concentration of the series differs between compounds; nearly all actives have a fitted effect of over 15% in size)). Settings: VM7Luc4E2 cells, ERE-luciferase, +ICI-182,780, 22 h; series mostly up to 92.4 µM.
Chain of Estrogen receptor (Homo sapiens) (P03372 whole entry, looked up): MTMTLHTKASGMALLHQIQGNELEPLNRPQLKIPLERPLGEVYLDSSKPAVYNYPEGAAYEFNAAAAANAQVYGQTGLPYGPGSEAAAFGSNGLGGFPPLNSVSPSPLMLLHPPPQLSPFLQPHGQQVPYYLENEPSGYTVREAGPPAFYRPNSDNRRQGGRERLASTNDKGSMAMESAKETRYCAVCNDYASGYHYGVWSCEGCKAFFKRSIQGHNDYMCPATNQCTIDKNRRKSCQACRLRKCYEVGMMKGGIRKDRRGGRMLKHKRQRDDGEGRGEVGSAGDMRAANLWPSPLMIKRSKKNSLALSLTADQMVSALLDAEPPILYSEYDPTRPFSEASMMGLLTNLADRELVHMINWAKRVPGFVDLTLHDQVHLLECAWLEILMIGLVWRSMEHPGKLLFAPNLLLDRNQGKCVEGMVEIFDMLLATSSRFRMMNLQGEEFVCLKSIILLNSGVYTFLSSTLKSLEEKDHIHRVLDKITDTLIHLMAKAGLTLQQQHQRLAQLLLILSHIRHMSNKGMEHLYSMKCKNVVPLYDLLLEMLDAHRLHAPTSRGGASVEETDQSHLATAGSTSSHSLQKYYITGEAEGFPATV
Description: National Center for Advancing Translational Sciences [NCATS] NIH Chemical Genomics Center [NCGC] U.S. Environmental Protection Agency [EPA] National Institutes of Environmental Health Sciences [NIEHS] National Toxicology Program [NTP] Assay overview: Estrogen receptor (ER), a member of nuclear hormone receptor plays an important role in development, metabolic homeostasis and reproduction. Two subtypes of ER, ER-alpha and ER-beta, have similar expression patterns with some uniqueness in both types. Endocrine disrupting chemicals (EDCs) and their interactions with steroid hormone receptors like ER causes disruption of normal endocrine function. Therefore, it is important to understand the effect of environmental chemicals in ER signaling pathway. For identifying ER agonists, VM7Luc4E2 cell line has been used in the current assay. VM7Luc4E2 cell line (provided by Denison MS, University of California) endogenously expresses full-length ER-alpha and is stably transfected with a plasmid containing four estrogen responsive elements (ERE) upstream of a luciferase reporter gene. This current screening for measuring luciferase reporter gene activity using VM7Luc4E2 cells against Tox21 10K library collection is a confirmation study on agonist mode screening in presence of ER-antagonist (ICI-182,780) at 10.0nM final concentration.
Assay Protocol Summary: VM7Luc4E2 cells were cultured in phenol red free assay medium containing 10% charcoal stripped FBS for 5 days prior to the assay. The cells were dispensed at 4,000 cells in 4uL of assay medium per well into white wall/solid-bottom 1536-well plates (Corning Life Sciences, Corning, NY) using a Multidrop Combi (Thermo Fisher Scientific Inc., Waltham, MA) dispenser. After the assay plates were incubated at 37C and 5% CO2 for 24hr, 1uL of 10.0nM (final concentration) ICI-182,780 or assay buffer was added using two separate tips of Flying Reagent Dispenser (FRD, Aurora Discovery, San Diego, CA). Then 23nL of compounds dissolved in DMSO at 15 concentrations and positive controls or DMSO only was transferred to the assay plates by a Pintool station (Wako, San Diego, CA). The assay plates were incubated at 37C and 5% CO2 for 22hr. For luciferase read, 4uL/well ONE-Glo reagent (Promega Corporation, Madison, WI) was added to each well using FRD and after 30min incubation at room temperature, luminescence signal was measured on ViewLux plate reader (PerkinElmer, Shelton, CT).
With `OCCSc1ccccc1` the Potency was “inactive”.
`CCCCCCCCCCCCCCCCBr` gave an activation of -0.645% [at 19 µM].
`CCCC(=O)O[C@]1(C(=O)COC(=O)CC)CC[C@H]2[C@@H]3CCC4=CC(=O)CC[C@]4(C)[C@H]3[C@@H](O)C[C@@]21C` gave an activation of 0.91% [at 19 µM].
With `CC1=C(C=O)C(C)(C)CCC1` the Potency was “inactive”.
In the case of `CCOC(=O)/C=C/C(=O)O`, the Potency is reported as “inactive”.
With `Cc1nc2ccccn2c(=O)c1CCN1CCC(C(=O)c2ccc(F)cc2)CC1` the Potency was “inactive”.
`CC#N` was tested, and the Potency was “inactive”.
For `CC(C)(C)C(=O)C(Oc1ccc(Cl)cc1)n1ccnc1` (stereo not given), the Potency was “inactive”.
In the case of `c1cc[c]([Bi]([c]2ccccc2)[c]2ccccc2)cc1`, the Potency is reported as “inactive”.
For `COCC(O)CO` (stereo not given), the Potency was “inactive”.
With `NC(=O)N(O)[C@@H]1COc2cc(OCc3ccccc3)ccc21` the Potency was “inactive”.
For `CCC(=O)OC/C=C/c1ccccc1`, the Potency was “inactive”.
For `C=CCOC(=O)/C=C\C(=O)OCC=C`, the Potency was “inactive”.
With `CC(C)(CCl)c1ccccc1` the Potency was “inactive”.
`CNC(=S)NC` was tested, and the Potency was “inactive”.
For `CC(C)CCCC(=O)O`, the Potency was “inactive”.
With `CC(C)c1nnc2ccc(-c3ocnc3-c3cc(F)ccc3F)cn12` the Potency was “inactive”.
With `CCOC(=O)OCC` the Potency was “inactive”.
In the case of `CC(C)CCCCCCOC(=O)CCCCC(=O)OCCCCCCC(C)C`, the Potency is reported as “inactive”.
For `CCCOCCOCCO`, the Potency was “inactive”.
For `c1ccc(COCc2ccccc2)cc1`, the Potency was “inactive”.
`CCCOC(=O)c1ccc(N)cc1` was tested, and the Potency was “inactive”.
`CCCCC(=O)O[C@]1(C(=O)CO)[C@@H](C)C[C@H]2[C@@H]3CCC4=CC(=O)C=C[C@]4(C)[C@@]3(F)[C@@H](O)C[C@@]21C` was tested, and the Potency was “inactive”.
`CC1CC(=O)NN=C1c1ccc(NCC(C)(C)NCC(O)COc2cc(Cl)ccc2C#N)cc1` (stereo not given) was tested, and the Potency was “inactive”.
For `CC(=O)OCC(=O)[C@H]1CC[C@H]2[C@@H]3CCC4=CC(=O)CC[C@]4(C)[C@H]3CC[C@]12C`, the Potency was “inactive”.
With `CCCCCCCCCOC(C)=O` the Potency was “inactive”.
For `Cc1occc1C(=O)Nc1ccc(C(=O)N2CCC(F)(F)/C(=C\C(=O)N3CCC(N4CCCCC4)CC3)c3ccccc32)cc1`, the Potency was “inactive”.
For `Cn1c(=O)c2c(ncn2CC(=O)O)n(C)c1=O`, the Potency was “inactive”.
For `C=CCNc1nc(NCC=C)nc(N2CCN(C(c3ccc(F)cc3)c3ccc(F)cc3)CC2)n1`, the Potency was “inactive”.
For `CN(C)CCOC1=Cc2ccccc2Sc2ccc(Cl)cc21`, the Potency was “inactive”.
`N#C[C@@H]1C[C@@H]2C[C@@H]2N1C(=O)[C@@H](N)C12CC3CC(CC(O)(C3)C1)C2` was tested, and the Potency was “inactive”.
With `CCCCCCCCCCCCCCC[C@H](O)[C@@H](N)CO` the Potency was “inactive”.
With `OC(CCCN1CCCCC1)(c1ccccc1)c1ccccc1` the Potency was “inactive”.
With `NC(=O)Nc1ccc(Cl)cc1` the Potency was “inactive”.
In the case of `CCOC(=O)c1ccccc1C`, the Potency is reported as “inactive”.
In the case of `O=C(CCCCCCC(=O)Nc1ccccc1)NO`, the Potency is reported as “inactive”.
In the case of `COc1cc2c(cc1OC)-c1cc(=Nc3c(C)cc(C)cc3C)n(C)c(=O)n1CC2`, the Potency is reported as “inactive”.
`Cc1oc(C)c(C(=O)Nc2ccccc2)c1C` was tested, and the Potency was “inactive”.
In the case of `OC/C(Br)=C(\Br)CO`, the Potency is reported as “inactive”.
In the case of `CC1=C(/C=C/C(C)=C\C=C\C(C)=C\C(=O)O)C(C)(C)CCC1`, the Potency is reported as “inactive”.

From PubChem BioAssay (Tox21)
